In the library only some 4% were active in any assay of this set; here they are far more common.
TRHR enhancer: TRH receptor (human) allosteric enhancement | P34981 | TRHR cells, fluo-8 calcium fluorescence, EC20 TRH enhancement | enhancement, % at 2 µM | 360,000 tested, 0.66% active | AID 493056; in the data active = enhancement above about 30%; note: 0% is about no effect
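Enhancer read-out: after compound pinning and an initial kinetic agonist-mode read, an EC20 of TRH (10 nM final) was injected and fluo-8 calcium signal (Ex 480/Em 530) followed at 1 s/cycle for 100 cycles in TRHR-expressing cells.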
D1 ag: human D1 receptor agonism; P21728; HEK293 T-REx D1 cells, calcium flux, agonist mode; activation, % at 2 µM; 360,000 tested, 1% active; AID 504660; note: 0% is about no effect
Target sequence (P21728 whole entry, looked up): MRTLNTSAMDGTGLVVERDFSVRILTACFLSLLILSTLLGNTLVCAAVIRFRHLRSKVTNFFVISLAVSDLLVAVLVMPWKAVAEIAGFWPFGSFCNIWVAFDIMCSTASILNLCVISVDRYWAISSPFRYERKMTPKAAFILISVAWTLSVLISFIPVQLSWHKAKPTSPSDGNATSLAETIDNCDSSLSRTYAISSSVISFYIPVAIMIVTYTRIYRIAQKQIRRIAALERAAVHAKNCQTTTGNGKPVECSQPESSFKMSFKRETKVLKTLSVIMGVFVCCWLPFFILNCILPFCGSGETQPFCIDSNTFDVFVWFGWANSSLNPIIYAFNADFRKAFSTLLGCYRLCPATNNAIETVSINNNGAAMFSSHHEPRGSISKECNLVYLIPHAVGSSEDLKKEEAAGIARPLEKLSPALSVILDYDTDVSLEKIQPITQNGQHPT
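Inducible HEK293 T-REx D1 cells, force-coupled to calcium signalling, were plated at 4000 cells/well with tetracycline and held overnight at 30 C. After no-wash calcium dye loading, compound-evoked calcium rise over 180 s flagged agonists.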
D1 PAM: human D1 dopamine receptor positive modulation | 360,000 tested, 0.036% active | AID 504651 | P21728 | potentiation, % at 10 µM | HEK293 TREx D1 cells, calcium flux, dopamine EC20 potentiation; in the data active = potentiation above about 30%; note: 0% is about no effect
D1 antagonist: antagonists of human D1 dopamine receptor | P21728 | HEK293 TREx D1 cells, calcium flux, dopamine EC80; active compounds read low | activity change, negative = inhibition, % at 10 µM | 360,000 tested, 3.2% active; in the data active = activity change below about -30%; note: % is set by controls: 0 for no effect and ±100 for the full control effect
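After overnight tetracycline induction at 30 C, force-coupled D1 HEK293 cells took up a no-wash calcium dye at room temperature. Compounds were added and monitored 180 s, and the response to EC80 dopamine was then recorded.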
GRP78 ERSR act: inducers of ER stress response in human glioma cells; Potency, µM, inactives show top-dose activation, hits mostly activators; U87-MG GRP78 promoter luciferase reporter, 16 h; 420,000 tested, 0.02% active; active = well fitted activation curve with a large enough effect; note: potency is the fitted concentration of half-maximal effect; series mostly up to about 76 µM; % of control where 0% means no effect; nearly all actives have a fitted effect of over 35% in size
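Stably transfected U87-MG glioma cells carrying a GRP78-based luciferase sensor; 16 h compound incubation. Luminescence end-point read 10 min after Bright-Glo addition at room temperature.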
TRHR agonist: agonists of human TRH receptor; P34981; TRHR cells, calcium flux fluo-8, FDSS agonist mode; activation, % at 2 µM; 360,000 tested, 0.18% active; AID 493084; note: 0% is about no effect
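Agonist-mode FDSS calcium read (Ex 480/Em 530, 1 s cycles) in 1536-well TRHR cells with fluo-8 dye, after 10-cycle baseline and 23 nL compound addition; TRH at EC20 (10 nM final) added afterwards for the enhancer phase.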
An asterisk follows results filed as active; x = no result shown; ! = a repeat was not active. Cut-off read from the data, not from the text of the source, unless noted: active = activation above about 30%; inactive = the rest.

SMILES | TRHR enhancer | D1 ag | D1 PAM | D1 antagonist | GRP78 ERSR act | TRHR agonist
CC(=O)OCC1OC(C#Cc2ccc(Br)cc2)C=CC1OC(C)=O (stereo unspecified) | x | x | x | x | 0% | x
Cc1ccc(C(=O)NCCc2nnc3n2CCN(C(=O)c2ccnc(Cl)c2)CC3)cc1 | x | x | x | x | -5% | x
Cn1cc(Cl)c(C(=O)Nc2cnn(Cc3ccc(F)cc3)c2)n1 | 12 | 5 | -4 | -42* | 1% | 0
Cc1ccc(S(=O)(=O)Nc2ccc(Cl)cc2)cc1NC(=O)c1cc2c(s1)CCCC2 | 32* | -2 | 2 | 9 | -8% | 0
CCN(CC)c1ccc(NC(=O)CN(C)Cc2cccs2)cc1 | -9 | -1 | -1 | -7 | 1% | -1
O=C(NCc1ccccc1)c1cc2ccc3cccnc3c2[nH]1 | 31* | 1 | 2 | 3 | 3% | 1
CCC(=O)Nc1ccc(-c2nnc(SCc3ccccc3)n2C)cc1 | x | x | x | x | -3% | x
CC(C)N(C)Cc1cn(C)nc1-c1ccc(Oc2ccccc2)cc1 | 36* | 2 | -3 | 5 | -3% | 0
COc1ccc(CCC(=O)Nc2c(C)n(C)n(-c3ccccc3)c2=O)cc1 | -11 | 2 | -8 | -38* | -3% | 2
O=[N+]([O-])c1ccc(-c2ccc(/C=N/Nc3nc(N4CCCC4)nc(N4CCCC4)n3)o2)cc1 | -7 | 76* | -2 | 18 | 0% | 18
CCOC(=O)N1CCN(Cc2ccc3c(c2)CN(C(=O)c2ccc(C#CC(C)(C)O)o2)CCO3)CC1 | x | x | x | x | -3% | x
Cc1ccc2nc(SCC(=O)NCc3ccc(F)cc3)[nH]c2c1 | 1 | 51* | -9 | -45* | 4% | -2
CCS(=O)(=O)Nc1cc(C(=O)N2CCCN(C=O)CC2)c2c(c1)nc(-c1ccccc1)n2C | x | x | x | x | -3% | x
O=C(CCN1C(=O)/C(=C/c2cccs2)SC1=S)Nc1ccccn1 | 0 | 45* | -8 | -13 | -6% | 7
COc1cc(S(=O)(=O)N2CCCCC2)ccc1NC(C)=O | 9 | 0 | -2 | 2 | -2% | 0
COc1cc(/C=C/C(=O)/C=C(O)/C=C/c2ccc(O)c(OC)c2)ccc1O | -8 | 262* | -2 | -16 | -10% | 58*
CO/N=C1/[C@H]2O[C@@H]2[C@@H](O)[C@H]2[C@H]1CCn1c(=O)n(-c3ccccc3)c(=O)n12 | x | x | x | x | -4% | x
CC[C@H](C)C(N)C(=O)O (stereo partly specified) | x | x | x | x | -2% | x
CN(Cc1ccccc1)c1ccc(-c2nc(-c3ccco3)no2)cc1[N+](=O)[O-] | -4 | 4 | -3 | -4 | 3% | 0
CCN(Cc1nc(-c2cccc(C)c2)no1)C(=O)c1ccc2c(c1)OCO2 | 6 | 35* | x | 7 | 1% | -1
COC(=O)c1c(OCc2ccccc2)cc(=O)n2c1CCN(Cc1cccc(C)n1)CC2 | x | x | x | x | -1% | x
c1ccc(-c2ccccc2OCCCCN2CCCCC2)cc1 | -1 | 9 | -6 | -8 | -5% | -1
O=S(=O)(O)OCC1OC(COS(=O)(=O)O)(C2(OS(=O)(=O)O)OC(CO)C(OS(=O)(=O)O)C(OS(=O)(=O)O)C2OS(=O)(=O)O)C(OS(=O)(=O)O)C1OS(=O)(=O)O (stereo unspecified) | x | x | x | x | -2% | x
CCCCN(CCC#N)c1ccc(/C=C/c2ccnc3ccccc23)cc1 | x | x | x | x | -3% | x
Cn1cccc1Cc1nnc(SCC(=O)Nc2ccc(F)cc2)n1-c1ccc(F)cc1 | 8 | 1 | 2 | -3 | -3% | 0
CCN(Cc1cc2ccccc2[nH]c1=O)S(=O)(=O)c1ccc(OC)cc1 | -7 | 6 | -7 | -39* | -2% | -1
CCOC(=O)N1CCN(C(=O)CN2C(=O)/C(=C\c3cccc(OC)c3)SC2=S)CC1 | x | x | x | x | -4% | x
O=S(=O)(N1CCCCC1)N1CCN(CC(O)COc2ccc3cc(Br)ccc3c2)CC1 (stereo unspecified) | -4 | 3 | -3 | 5 | -5% | 4
